Screens: PubChem BioAssay, National Center for Advancing Translational Sciences (NCATS)
Sampled rows, rich in hits. Any-hit rate of the full collection: about 7.5%.
NPC1 promoter act = activates the NPC1 promoter | Huh7 NPC1 promoter luciferase reporter, 24 h | Potency, µM (series often up to 9.22 µM), actives largely listed as activators | 2.4% of 320,000 active | AID 485313; also: nearly all actives have a fitted effect of over 60% in size
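Stable NPC1-promoter luciferase Huh7 line; cpd (DMSO) 24 h, 37 °C, 5% CO2; Amplite luciferase reagent 10 min RT; luminescence readout. qHTS format.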
Rab9 promoter act = Rab9 promoter activation | Potency, µM (top dose mostly 9.22 µM), most hits filed as activators | Huh7 Rab9 promoter-luciferase reporter, luminescence, 24 h | AID 485297 | 2.8% of 320,000 active; also: nearly all actives have a fitted effect of over 60% in size
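Huh7 cells stably carrying a Rab9 promoter-luciferase reporter, 1500 cells per well in OP-MEM I with 10% FBS, treated with compound 24 hours at 37C. Luciferase activity read by luminescence after 10 minutes with Amplite reagent.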
ELG1 genotox = genotoxicity induction in ELG1-luciferase HEK293T cells; HEK293T ELG1-luciferase reporter, luminescence, 16 h; Potency, µM (doses to about 46 µM), actives largely listed as activators; 1.3% of 330,000 active; AID 504466; also: nearly all actives have a fitted effect of over 60% in size
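Luminescence read-out: rising ELG1-luciferase signal, reflecting elevated ELG1 protein under genetic stress, flags genotoxic compounds. Cells were treated for 16 hr at 37 °C before ONE-Glo detection.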
FLuc modulator = counter-screen for miR-21 project: firefly luciferase inhibitors or activators; Potency, µM (top dose mostly 57.5 µM), hits mostly inhibitors; purified FLuc, Km substrates, luminescence inhibition; AID 588342; 6.9% of 360,000 active; P08659; also: nearly all actives have a fitted effect of over 55% in size
Target sequence (P08659 whole entry, looked up): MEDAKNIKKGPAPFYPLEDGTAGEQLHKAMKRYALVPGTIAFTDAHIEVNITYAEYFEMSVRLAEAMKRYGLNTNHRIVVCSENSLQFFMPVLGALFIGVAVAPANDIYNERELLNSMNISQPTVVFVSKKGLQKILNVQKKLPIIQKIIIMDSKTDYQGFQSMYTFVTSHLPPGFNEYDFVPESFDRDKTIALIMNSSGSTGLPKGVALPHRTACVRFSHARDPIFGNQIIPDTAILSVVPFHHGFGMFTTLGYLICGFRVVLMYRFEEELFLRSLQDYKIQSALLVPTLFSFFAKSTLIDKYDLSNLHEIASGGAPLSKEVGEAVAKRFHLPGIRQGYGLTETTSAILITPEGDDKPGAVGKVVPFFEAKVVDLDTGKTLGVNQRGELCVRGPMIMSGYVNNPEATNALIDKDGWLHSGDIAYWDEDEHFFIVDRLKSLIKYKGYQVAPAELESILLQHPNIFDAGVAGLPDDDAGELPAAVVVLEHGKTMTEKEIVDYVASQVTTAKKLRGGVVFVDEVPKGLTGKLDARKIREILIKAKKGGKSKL
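Purified P. pyralis luciferase (10nM final) with 10uM D-luciferin and 10uM ATP (Km levels) in 50mM Tris acetate pH 7.5, 10mM Mg acetate, 0.01% Tween-20, 0.05% BSA; qHTS 6-point titration, ~60 µM downward; luminescence read.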
SMN2 splice up = SMN2 splice variant enhancement | 2.8% of 210,000 active | Potency, µM (top dose mostly 46.1 µM), most hits filed as activators | AID 1458 | HEK293 SMN2-luciferase splicing reporter, luminescence, 30-36 h; also: nearly all actives have a fitted effect of over 55% in size
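HEK293 cells carry an SMN2 minigene-luciferase reporter in which exon 7 inclusion puts luciferase in frame. Cells were seeded at 2000 cells/well, attached for 10-12 hours, then exposed to compounds for 30-36 hours at 37C before ONE-Glo luminescence.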
Each line names hits and unclear results; the compound was inactive in the other large screens. Calls follow the shape of the dose curve; as a rule, active = well fitted curve in the direction sought with a large enough effect; inconclusive = small, poorly fitted or top-dose-only effect, or another doubt; inactive = no such curve, though single readings can be large; an effect the other way counts as inactive or inconclusive.

CN(C)/N=C/C=C1\CC/C(=C\c2ccc(Br)cc2)C1=O	Rab9 promoter act inconclusive, ELG1 genotox inconclusive, FLuc modulator inconclusive
O=C(NC1CCCCC1)c1ccc2c(c1)N(Cc1cccc(Cl)c1)C(=O)c1ccccc1S2=O (configuration not stated)	none (no result: NPC1 promoter act, Rab9 promoter act, ELG1 genotox, SMN2 splice up)
CCOC(=O)C1CCN(S(=O)(=O)c2cccc(-c3cn4cc(C)ccc4n3)c2)CC1	FLuc modulator 8.49µM
CC(=O)Nc1ccc(S(=O)(=O)NCCC(=O)NC(C)c2cccs2)cc1 (configuration not stated)	none (no result: NPC1 promoter act, Rab9 promoter act, FLuc modulator, SMN2 splice up)
N=C1c2ccccc2CN1NC(=O)c1cccc(S(=O)(=O)N2CCCCC2)c1	none
CCN(CC(=O)Nc1ccc(NC(C)=O)cc1)C(=O)CCCOc1ccc(C(C)(C)C)cc1	ELG1 genotox inconclusive, FLuc modulator 15µM (no result: SMN2 splice up)
COc1cccc(NC(=O)CSc2nnc3[nH]c(=O)cc(-c4ccccc4)n23)c1	FLuc modulator 1.2µM (no result: NPC1 promoter act, Rab9 promoter act, ELG1 genotox, SMN2 splice up)
CC(=O)NC12CC3CC(C1)CC(C(=O)OCC(=O)NC(=O)c1cccn1C)(C3)C2	SMN2 splice up inconclusive
CN(CC(=O)Nc1cccc(F)c1)C(=O)CCCNC(=O)c1ccc(Cl)cc1	NPC1 promoter act inconclusive, Rab9 promoter act inconclusive, FLuc modulator 12µM (no result: SMN2 splice up)
CCOc1ccc(N2CC(C(=O)NCCC3=CCCCC3)CC2=O)cc1 (configuration not stated)	none
Cn1nc(C(=O)NCc2ccc(F)cc2)c2ccccc2c1=O	SMN2 splice up 17.8µM
CSc1ccccc1C(=O)Nc1ccc2c(c1)OCCO2	FLuc modulator inconclusive (no result: NPC1 promoter act, Rab9 promoter act, ELG1 genotox)
Cc1ccc(S(=O)(=O)n2c3ccc(Cl)cc3c3nc(C)sc32)cc1	none
O=C(NCCc1ccccc1)c1ccc(Cl)nc1	NPC1 promoter act 4µM, Rab9 promoter act 2µM, ELG1 genotox inconclusive, FLuc modulator 12µM, SMN2 splice up 11µM
CN(C)CCN(C(=O)c1ccc(S(=O)(=O)N(C)c2ccccc2)cc1)c1nc2ccc(Cl)cc2s1	ELG1 genotox inconclusive (no result: SMN2 splice up)
CCN(CC)C(=O)c1ccc2nc3ccccc3nc2c1	FLuc modulator inconclusive
CCCC(=O)N1CCc2cc(-c3nc(N)sc3C)ccc21	NPC1 promoter act inconclusive, Rab9 promoter act 3.16µM, ELG1 genotox inconclusive, FLuc modulator 12µM (no result: SMN2 splice up)
CC(=O)Nc1ccc(C(=O)NCCc2ccccc2)cc1	NPC1 promoter act inconclusive, Rab9 promoter act inconclusive, ELG1 genotox inconclusive, FLuc modulator inconclusive, SMN2 splice up 16µM
COc1ccc(S(=O)(=O)N2CCOCC2)cc1NC(=O)c1cc2c(s1)CCCC2	none
C=CCn1c(C)cc(-c2csc(NCC)n2)c1C	FLuc modulator 15.1µM (no result: SMN2 splice up)
CC(=O)c1cccc(NC(=O)c2cccc(NC(=O)c3ccco3)c2)c1	none (no result: SMN2 splice up)
CC1CCC(C(C)C)C(=O)/C1=C/c1ccc(N)cc1 (configuration not stated)	NPC1 promoter act 1.6µM, Rab9 promoter act 1.6µM, ELG1 genotox inconclusive, FLuc modulator 11µM (no result: SMN2 splice up)
C(=N\Nc1nc2ccccc2[nH]1)/c1ccncc1	NPC1 promoter act inconclusive, Rab9 promoter act inconclusive, ELG1 genotox inconclusive, FLuc modulator inconclusive
Cc1cc(C(=O)COC(=O)CCc2nc3ccccc3c(=O)[nH]2)c(C)n1CC1CCCO1 (configuration not stated)	FLuc modulator inconclusive (no result: SMN2 splice up)
CCCN(CCC)CCCNC(=O)C1CCC(CNS(=O)(=O)c2ccc(NC(C)=O)cc2)CC1 (configuration not stated)	none (no result: NPC1 promoter act, Rab9 promoter act, ELG1 genotox, SMN2 splice up)
CCc1ccccc1NC(=O)c1nnn(-c2ccc(F)cc2)c1C	FLuc modulator 12µM (no result: NPC1 promoter act, Rab9 promoter act, ELG1 genotox)
O=C(O)/C=C/c1cn(-c2ccccc2)nc1-c1ccccc1	FLuc modulator 13µM (no result: SMN2 splice up)
Nc1ccccc1N=Cc1ccc(-c2cccc(Cl)c2)o1	NPC1 promoter act 2.82µM, Rab9 promoter act 3.16µM, FLuc modulator 3.01µM (no result: SMN2 splice up)
O=C(COC(=O)c1cc([N+](=O)[O-])ccc1N1CCOCC1)NCCc1ccccc1	none (no result: SMN2 splice up)
Cn1c(Nc2ccc(F)cc2)nc2ccccc21	FLuc modulator inconclusive (no result: SMN2 splice up)
COc1ccc(CCNC(=O)C/C(C)=N/NC(=O)C23CC4CC(CC(C4)C2)C3)cc1OC	none
CCCCOC(=O)Nc1ccc(S(=O)(=O)Nc2nccs2)cc1	none (no result: SMN2 splice up)
O=C(NNC(=O)c1ccc(Cl)cc1Cl)c1ccncc1	FLuc modulator 13µM, SMN2 splice up inconclusive
Cc1occc1C(=O)N/N=C/c1ccccc1[N+](=O)[O-]	NPC1 promoter act 3.2µM, Rab9 promoter act 4µM, ELG1 genotox inconclusive, FLuc modulator 9.5µM (no result: SMN2 splice up)
Cc1ccc(C)c(NC(=O)CSc2nnc3[nH]c(=O)cc(-c4ccccc4)n23)c1	FLuc modulator 0.95µM (no result: NPC1 promoter act, Rab9 promoter act, ELG1 genotox, SMN2 splice up)
O=C(CSc1n[nH]c(=O)n1C1CC1)Nc1ccc(OC(F)(F)F)cc1	none (no result: NPC1 promoter act, Rab9 promoter act, FLuc modulator, SMN2 splice up)
CCCNc1nc(N)nc(-c2cc(Cl)ccc2OC)n1	none
Cc1nc(NC(=O)CCc2ccccc2)sc1C	ELG1 genotox inconclusive, FLuc modulator 17µM (no result: SMN2 splice up)
O=C1CN(c2ccccc2)C(=S)N1C(=O)c1ccccc1	NPC1 promoter act inconclusive, Rab9 promoter act 4µM, ELG1 genotox inconclusive, FLuc modulator 24µM (no result: SMN2 splice up)
Cn1cccc1/C=N/NC(=O)c1cccs1	NPC1 promoter act inconclusive, Rab9 promoter act inconclusive, ELG1 genotox inconclusive, FLuc modulator 15µM (no result: SMN2 splice up)
COc1ccc(COCC(O)CN2CCC(CN3C(=O)c4cccc5cccc(c45)C3=O)CC2)cc1OC (configuration not stated)	none
COc1cc(/C=C2\SC(=S)N(NC(=O)c3ccc(O)c(OC)c3)C2=O)ccc1O	FLuc modulator 1.3µM (no result: SMN2 splice up)
CCOC(=O)CC(=O)Nc1ccc(C(=O)OCC)cc1	none
Cc1c(Cl)cccc1Nc1nc(N)nc(CSCCO)n1	none
O=C(NCCCN1CCOCC1)c1sc2cc(Cl)ccc2c1Cl	none
Brc1ccc(-c2noc(CCc3ccccc3)n2)o1	FLuc modulator 24µM
O=C(CN1CCN(C(=O)c2ccc(-c3nc4ccccc4s3)o2)CC1)Nc1ccc(F)cc1	FLuc modulator 17µM (no result: SMN2 splice up)
O=[N+]([O-])c1ccccc1N/N=C/c1cc2ccccc2nc1Cl	NPC1 promoter act inconclusive, Rab9 promoter act inconclusive, ELG1 genotox inconclusive, FLuc modulator inconclusive
COc1cccc(/C=N/NC(=O)c2ccoc2C)c1	NPC1 promoter act 2.5µM, Rab9 promoter act 1.6µM, ELG1 genotox inconclusive, FLuc modulator 11µM (no result: SMN2 splice up)
